# Measurements reported in PubChem BioAssay (EPA / NIEHS).
# Values joined by “and” are separate entries in the source; they are usually repeats but may differ in a detail not shown here. Equal values may be shown once. Results filed as inconclusive are left out. Some structures have more than one record in an assay (separate samples or runs), and their calls can disagree. Active and inactive are the calls of the source. How the source made its calls, unless noted: active means hit-call score of the fitted dose curve at least 0.9, where 1 is the maximum; inconclusive means response in the unintended direction; inactive means score below 0.9.
# How the values were obtained:
# [1] = ATG_GRE_CIS: Attagene CIS-FACTORIAL HepG2 Assay for human Glucocorticoid Response Elements (GRE) (AID 2282947; active means hit-call score of the fitted dose curve at least 0.9, where 1 is the maximum; inactive means score below 0.9); details: HepG2 GRE cis-reporter, Attagene multiplex mRNA; actives raise or lower the signal
# Summary of the method: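 HepG2 cells transiently transfected with multiple cis-promoter reporter units measure endogenous TF activity; 24 h compound exposure. Reporter mRNA quantified by RT-PCR, FAM labelling, HpaI digestion and capillary electrophoresis; bidirectional fit vs DMSO baseline.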
# [2] = ATG_PBREM_CIS: Attagene CIS-FACTORIAL HepG2 Assay for human Phenobarbital-responsive Enhancer Module (PBREM) (AID 2282955; active means hit-call score of the fitted dose curve at least 0.9, where 1 is the maximum; inactive means score below 0.9); details: HepG2 PBREM cis-reporter, Attagene multiplexed transcription; actives raise or lower the signal
# Summary of the method: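 Endogenous transcription factors in human liver HepG2 cells drive a PBREM cis-element reporter, whose transcript level after 24 h treatment is quantified by RT-PCR with capillary electrophoresis; activity fitted in both directions against DMSO.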
# [3] = biological target: Paired box protein Pax-6 (Homo sapiens) (UniProt P26367); test: ATG_Pax6_CIS: Attagene CIS-FACTORIAL HepG2 Assay for human Paired Box 6 (PAX6) (AID 2282956; active means hit-call score of the fitted dose curve at least 0.9, where 1 is the maximum; inactive means score below 0.9); details: HepG2 CIS-FACTORIAL PAX6 reporter transcription, RNA readout; actives raise or lower the signal
# Paired box protein Pax-6 (Homo sapiens), sequence (P26367 whole entry, looked up): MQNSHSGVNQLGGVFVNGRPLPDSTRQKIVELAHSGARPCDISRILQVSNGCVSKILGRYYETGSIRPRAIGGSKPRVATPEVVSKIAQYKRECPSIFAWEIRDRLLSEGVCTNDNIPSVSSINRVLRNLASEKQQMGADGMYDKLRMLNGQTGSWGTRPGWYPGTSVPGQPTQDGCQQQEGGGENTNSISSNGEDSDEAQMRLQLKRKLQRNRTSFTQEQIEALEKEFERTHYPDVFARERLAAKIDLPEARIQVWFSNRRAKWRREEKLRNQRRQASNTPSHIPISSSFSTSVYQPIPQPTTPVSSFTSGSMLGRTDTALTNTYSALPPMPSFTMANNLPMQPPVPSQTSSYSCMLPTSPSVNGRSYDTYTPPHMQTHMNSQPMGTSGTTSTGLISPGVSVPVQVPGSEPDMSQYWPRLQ
# Summary of the method: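 HepG2 cells transiently transfected with cis-promoter-driven multiplexed reporter units sensing endogenous transcription factor activity; 24 h chemical exposure. Reporter mRNA quantified by RT-PCR, 6-FAM labelling, HpaI digestion and capillary electrophoresis; bidirectional fit versus DMSO baseline.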
# [4] = ATG_RORE_CIS: Attagene CIS-FACTORIAL HepG2 Assay for human RAR-related Orphan Receptor Element (RORE) (AID 2282959; active means hit-call score of the fitted dose curve at least 0.9, where 1 is the maximum; inactive means score below 0.9); details: HepG2 Attagene cis-factorial RORE reporter, mRNA; actives raise or lower the signal
# Summary of the method: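 Transient MRTU transfection of human HepG2 liver cells (FuGene 6); 24 h compound exposure; TriZol RNA, oligo(dT) RT, PCR, FAM labeling, HpaI cut, CE fragment analysis. DMSO = negative control/baseline.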
# [5] = ATG_M_06_TRANS: Attagene TRANS-FACTORIAL HepG2 Assay for M06 Transcription Factor (Internal Marker) (AID 2282983); details: HepG2 Attagene TRANS M06 internal marker reporter
# Summary of the method: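 Measured by capillary electrophoresis of fluorescently labelled RT-PCR products, this endpoint reflects reporter mRNA in HepG2 cells harbouring exogenous NR-GAL4 reporter constructs after 24 h exposure, with DMSO as baseline.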
# [6] = biological target: Myc proto-oncogene protein (Homo sapiens) (UniProt P01106); test: ATG_Myc_CIS: Attagene CIS-FACTORIAL HepG2 Assay for human Myelocytomatosis (Myc) Proto-Oncogene Transcription Factor (AID 2282990; active means hit-call score of the fitted dose curve at least 0.9, where 1 is the maximum; inactive means score below 0.9); details: HepG2, Attagene cis-reporter transcription factor activity; actives raise or lower the signal
# Myc proto-oncogene protein (Homo sapiens), sequence (P01106 whole entry, looked up): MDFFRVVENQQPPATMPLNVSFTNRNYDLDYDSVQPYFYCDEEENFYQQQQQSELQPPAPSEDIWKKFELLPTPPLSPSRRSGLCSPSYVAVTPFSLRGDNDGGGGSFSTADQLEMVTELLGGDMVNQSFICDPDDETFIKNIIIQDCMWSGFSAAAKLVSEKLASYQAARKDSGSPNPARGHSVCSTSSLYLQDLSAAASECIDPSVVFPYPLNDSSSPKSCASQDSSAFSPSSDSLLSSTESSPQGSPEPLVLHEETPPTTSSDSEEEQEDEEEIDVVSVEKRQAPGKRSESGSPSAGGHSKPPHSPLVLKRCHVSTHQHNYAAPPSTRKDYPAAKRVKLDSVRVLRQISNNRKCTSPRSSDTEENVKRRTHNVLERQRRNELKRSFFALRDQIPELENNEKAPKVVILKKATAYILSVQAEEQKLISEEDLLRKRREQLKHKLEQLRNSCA
# Summary of the method: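 DMSO-normalised, bidirectionally fitted reporter mRNA signal. HepG2 cells transfected with cis reporter constructs, treated 24 h; transcripts detected by RT-PCR, 6-FAM primer extension and CE.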
# [7] = ATG_NF_kB_CIS: Attagene CIS-FACTORIAL HepG2 Assay for human Nuclear Factor Kappa B (NF-kB) (AID 2282991; active means hit-call score of the fitted dose curve at least 0.9, where 1 is the maximum; inactive means score below 0.9); details: HepG2 Attagene cis-factorial NF-kB reporter mRNA; actives raise or lower the signal
# Summary of the method: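 Transient MRTU transfection of human HepG2 liver cells → 24 h chemical exposure → total RNA, oligo(dT) RT → PCR, 6-FAM primer extension, HpaI digest 2 h 37 C → CE fragment analysis. Bidirectional fitting, DMSO negative control.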
# [8] = biological target: human Peroxisome Proliferator-activated Receptor alpha (PPARa), PPARA (gene 5465) (UniProt Q07869); test: ATG_PPARa_TRANS: Attagene TRANS-FACTORIAL HepG2 Assay for human Peroxisome Proliferator-activated Receptor alpha (PPARa) (AID 2283001)
# human Peroxisome Proliferator-activated Receptor alpha (PPARa), PPARA (gene 5465), sequence (Q07869 whole entry, looked up, the tested form may be a part): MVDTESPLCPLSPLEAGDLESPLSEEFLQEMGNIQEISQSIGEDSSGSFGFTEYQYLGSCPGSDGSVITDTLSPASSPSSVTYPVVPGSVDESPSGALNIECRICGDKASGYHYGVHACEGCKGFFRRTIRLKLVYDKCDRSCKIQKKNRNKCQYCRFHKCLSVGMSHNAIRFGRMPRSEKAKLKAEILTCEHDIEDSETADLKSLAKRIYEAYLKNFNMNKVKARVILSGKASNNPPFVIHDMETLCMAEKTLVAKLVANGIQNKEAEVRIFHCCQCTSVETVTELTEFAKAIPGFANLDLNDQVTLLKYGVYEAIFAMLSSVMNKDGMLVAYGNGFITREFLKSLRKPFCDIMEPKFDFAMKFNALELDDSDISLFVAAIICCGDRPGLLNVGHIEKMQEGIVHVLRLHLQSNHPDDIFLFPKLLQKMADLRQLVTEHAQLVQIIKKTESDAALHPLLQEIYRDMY
# Summary of the method: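 HepG2 cells transiently transfected with multiplexed GAL4-UAS reporter units and chimeric NR-Gal4 constructs were dosed for 24 h. Reporter mRNA was measured by RT-PCR with fluorescent labelling and capillary electrophoresis; gain of signal fitted against DMSO.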
# [9] = biological target: human Retinoid X Receptor beta (RXRb), RXRB (gene 6257) (UniProt P28702); test: ATG_RXRb_TRANS: Attagene TRANS-FACTORIAL HepG2 Assay for human Retinoid X Receptor beta (RXRb) (AID 2283013)
# human Retinoid X Receptor beta (RXRb), RXRB (gene 6257), sequence (P28702 whole entry, looked up): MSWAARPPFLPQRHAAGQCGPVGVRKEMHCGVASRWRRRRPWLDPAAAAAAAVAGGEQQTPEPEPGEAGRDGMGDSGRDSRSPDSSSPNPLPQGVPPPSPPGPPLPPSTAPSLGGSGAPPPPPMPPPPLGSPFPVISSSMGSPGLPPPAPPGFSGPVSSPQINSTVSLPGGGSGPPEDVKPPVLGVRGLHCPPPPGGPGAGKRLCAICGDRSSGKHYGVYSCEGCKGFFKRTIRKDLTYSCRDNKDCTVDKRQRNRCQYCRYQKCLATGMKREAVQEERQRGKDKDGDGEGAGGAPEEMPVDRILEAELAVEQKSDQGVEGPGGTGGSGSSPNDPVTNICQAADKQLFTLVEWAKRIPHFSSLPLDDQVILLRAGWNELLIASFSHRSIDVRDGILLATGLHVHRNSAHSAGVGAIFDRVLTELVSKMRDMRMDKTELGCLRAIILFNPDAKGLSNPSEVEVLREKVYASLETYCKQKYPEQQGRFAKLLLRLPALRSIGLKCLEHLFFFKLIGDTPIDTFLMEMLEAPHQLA
# Summary of the method: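 Multiplexed TRANS reporter assay in HepG2; 24 h dosing; reporter mRNA by RT-PCR/CE fluorescence; gain-of-signal relative to DMSO.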
# [10] = biological target: Hepatocyte nuclear factor 6 (Homo sapiens) (UniProt Q9UBC0); test: ATG_HNF6_CIS: Attagene CIS-FACTORIAL HepG2 Assay for human Hepatocyte Nuclear Factor 6 (HNF6) (AID 2282952; active means hit-call score of the fitted dose curve at least 0.9, where 1 is the maximum; inactive means score below 0.9); details: HepG2 Attagene cis-factorial HNF6 reporter transcription; actives raise or lower the signal
# Hepatocyte nuclear factor 6 (Homo sapiens), sequence (Q9UBC0 whole entry, looked up, the tested form may be a part): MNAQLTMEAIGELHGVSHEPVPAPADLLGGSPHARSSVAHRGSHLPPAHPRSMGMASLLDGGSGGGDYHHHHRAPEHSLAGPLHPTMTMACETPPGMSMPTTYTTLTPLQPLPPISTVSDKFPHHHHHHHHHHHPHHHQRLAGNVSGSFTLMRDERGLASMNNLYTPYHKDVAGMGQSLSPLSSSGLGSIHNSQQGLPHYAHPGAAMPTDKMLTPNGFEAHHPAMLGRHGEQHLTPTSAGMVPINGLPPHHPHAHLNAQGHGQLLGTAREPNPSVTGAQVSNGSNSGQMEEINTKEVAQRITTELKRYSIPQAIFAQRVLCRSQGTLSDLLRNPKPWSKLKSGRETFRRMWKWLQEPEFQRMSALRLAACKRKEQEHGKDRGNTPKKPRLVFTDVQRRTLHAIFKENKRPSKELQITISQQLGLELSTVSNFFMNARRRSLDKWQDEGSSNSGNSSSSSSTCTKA
# Summary of the method: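 Reporter mRNA induction or loss in HepG2 after 24 h exposure; transient cis-MRTU transfection; fragments quantified by capillary electrophoresis; bidirectional analysis, DMSO as negative control.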
# [11] = ATG_MRE_CIS: Attagene CIS-FACTORIAL HepG2 Assay for human Metal Responsive Element (MRE) (AID 2282954; active means hit-call score of the fitted dose curve at least 0.9, where 1 is the maximum; inactive means score below 0.9); details: HepG2 MRE cis-reporter transcription, Attagene multiplex; actives raise or lower the signal
# Summary of the method: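 HepG2 cells transiently transfected with multiple cis-element reporter units measure endogenous MTF1-driven transcription. After 24 h compound exposure, reporter mRNA is quantified by RT-PCR with 6-FAM labelling, HpaI digestion and capillary electrophoresis; bidirectional fits versus DMSO.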
# [12] = biological target: Hepatocyte nuclear factor 4-alpha (Homo sapiens) (UniProt P41235); test: ATG_HNF4a_TRANS: Attagene TRANS-FACTORIAL HepG2 Assay for human Hepatocyte Nuclear Factor 4 alpha (HNF4a) (AID 2282982); details: HepG2 HNF4a transactivation reporter, mRNA readout
# Hepatocyte nuclear factor 4-alpha (Homo sapiens), sequence (P41235 whole entry, looked up, the tested form may be a part): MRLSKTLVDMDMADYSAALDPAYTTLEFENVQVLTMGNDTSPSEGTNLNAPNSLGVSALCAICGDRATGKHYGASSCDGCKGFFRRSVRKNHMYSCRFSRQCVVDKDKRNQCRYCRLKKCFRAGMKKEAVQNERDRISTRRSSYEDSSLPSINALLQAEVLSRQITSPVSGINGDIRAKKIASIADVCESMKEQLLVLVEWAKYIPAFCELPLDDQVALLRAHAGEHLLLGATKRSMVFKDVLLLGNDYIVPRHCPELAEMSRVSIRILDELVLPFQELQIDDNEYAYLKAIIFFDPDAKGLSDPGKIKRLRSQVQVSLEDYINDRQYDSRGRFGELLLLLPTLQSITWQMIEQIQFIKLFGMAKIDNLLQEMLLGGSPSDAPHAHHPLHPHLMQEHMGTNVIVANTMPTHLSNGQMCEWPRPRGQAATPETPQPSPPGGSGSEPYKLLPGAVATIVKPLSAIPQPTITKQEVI
# Summary of the method: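 HepG2 cells transiently transfected with multiplexed GAL4-UAS reporter units responsive to chimeric NR-GAL4 proteins; compound exposure 24 h. Reporter mRNA quantified by RT-PCR, 6-FAM labelling, HpaI digestion and capillary electrophoresis; gain of signal versus DMSO baseline.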
# [13] = biological target: Nuclear receptor subfamily 1 group I member 2 (Homo sapiens) (UniProt O75469); test: ATG_PXR_TRANS: Attagene TRANS-FACTORIAL HepG2 Assay for human Pregnane X Receptor (PXR) (AID 2283008)
# Nuclear receptor subfamily 1 group I member 2 (Homo sapiens), sequence (O75469 whole entry, looked up, the tested form may be a part): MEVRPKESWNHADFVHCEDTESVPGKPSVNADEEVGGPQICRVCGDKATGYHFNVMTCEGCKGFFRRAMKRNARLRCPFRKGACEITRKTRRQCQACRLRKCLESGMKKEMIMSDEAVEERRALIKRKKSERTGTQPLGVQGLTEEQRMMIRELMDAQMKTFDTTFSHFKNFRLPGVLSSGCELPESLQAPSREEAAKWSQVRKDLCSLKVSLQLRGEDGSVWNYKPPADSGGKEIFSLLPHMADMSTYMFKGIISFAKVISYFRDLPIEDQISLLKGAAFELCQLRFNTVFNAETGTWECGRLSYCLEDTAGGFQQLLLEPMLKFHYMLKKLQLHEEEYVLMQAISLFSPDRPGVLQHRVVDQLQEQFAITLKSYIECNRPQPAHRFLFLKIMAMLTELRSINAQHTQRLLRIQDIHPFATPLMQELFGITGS
# Summary of the method: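 HepG2 cells transiently transfected with GAL4-UAS reporter units and PXR-Gal4 chimera, exposed 24 h. Reporter mRNA quantified by RT-PCR, fluorescent labelling, HpaI digestion and capillary electrophoresis; gain of signal vs DMSO.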
# [14] = biological target: Peroxisome proliferator-activated receptor gamma (Homo sapiens) (UniProt P37231); test: ATG_PPARg_TRANS: Attagene TRANS-FACTORIAL HepG2 Assay for human Peroxisome Proliferator-activated Receptor-gamma (PPARg) (AID 2283007)
# Peroxisome proliferator-activated receptor gamma (Homo sapiens), sequence (P37231 whole entry, looked up, the tested form may be a part): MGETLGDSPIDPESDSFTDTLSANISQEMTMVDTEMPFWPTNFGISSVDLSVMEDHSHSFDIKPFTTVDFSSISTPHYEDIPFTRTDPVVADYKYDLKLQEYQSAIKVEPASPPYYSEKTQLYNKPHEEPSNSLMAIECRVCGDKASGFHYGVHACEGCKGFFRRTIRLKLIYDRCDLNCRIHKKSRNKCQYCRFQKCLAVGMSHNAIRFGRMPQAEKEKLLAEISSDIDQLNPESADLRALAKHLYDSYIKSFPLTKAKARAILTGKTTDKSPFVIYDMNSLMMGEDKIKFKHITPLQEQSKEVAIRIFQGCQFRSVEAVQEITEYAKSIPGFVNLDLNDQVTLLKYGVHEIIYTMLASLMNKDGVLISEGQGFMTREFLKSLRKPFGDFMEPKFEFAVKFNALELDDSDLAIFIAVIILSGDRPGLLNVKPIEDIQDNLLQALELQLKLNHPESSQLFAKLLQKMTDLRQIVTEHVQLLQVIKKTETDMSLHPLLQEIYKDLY
# Summary of the method: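 Transient transfection of HepG2 with GAL4-UAS-driven reporter units; chemical dosing 24 h; total RNA → oligo(dT) RT → PCR with reporter primers → 6-FAM primer extension → HpaI digest 2 h 37 C → capillary electrophoresis. Positive direction vs DMSO.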
# [15] = biological target: Cellular tumor antigen p53 (Homo sapiens) (UniProt P04637); test: TOX21_p53_BLA_p2_ratio: Tox21 HCT-116 p53 Agonism Beta-lactamase Assay, Ratio, Phase 2 (AID 2283592)
# Cellular tumor antigen p53 (Homo sapiens), sequence (P04637 whole entry, looked up): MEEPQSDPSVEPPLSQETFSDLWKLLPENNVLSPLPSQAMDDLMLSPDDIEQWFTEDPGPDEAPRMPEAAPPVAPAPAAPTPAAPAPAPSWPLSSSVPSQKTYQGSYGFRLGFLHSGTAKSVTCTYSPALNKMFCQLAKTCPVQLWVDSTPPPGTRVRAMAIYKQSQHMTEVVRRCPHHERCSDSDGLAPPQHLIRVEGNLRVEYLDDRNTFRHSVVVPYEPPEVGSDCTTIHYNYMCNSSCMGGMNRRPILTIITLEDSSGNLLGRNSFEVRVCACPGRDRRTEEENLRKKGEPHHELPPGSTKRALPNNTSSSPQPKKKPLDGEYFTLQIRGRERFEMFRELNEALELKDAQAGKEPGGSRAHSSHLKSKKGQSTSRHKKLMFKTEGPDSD
# Summary of the method: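 An inducible beta-lactamase reporter in HCT116 cells signals p53 pathway activation. After 16 h chemical exposure at 37C, cells load CCF4-AM substrate for 2 h at room temperature; activity is the cleaved/uncleaved emission ratio relative to DMSO.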
# [16] = biological target: Cellular tumor antigen p53 (Homo sapiens) (UniProt P04637); test: TOX21_p53_BLA_p3_ratio: Tox21 HCT-116 p53 Agonism Beta-lactamase Assay, Ratio, Phase 3 (AID 2283596)
# Summary of the method: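 HCT116 p53-bla cells (4000/well) given compound in DMSO (217-fold dilution) after 5 h, incubated 16 h at 37C. CCF4-AM substrate 2 h at room temperature; 460/530 nm emission ratio, gain fitted against DMSO.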
# [17] = biological target: Cellular tumor antigen p53 (Homo sapiens) (UniProt P04637); test: TOX21_p53_BLA_p5_ratio: Tox21 HCT-116 p53 Agonism Beta-lactamase Assay, Ratio, Phase 5 (AID 2283599)
# Summary of the method: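 HCT-116 cells carrying a p53-inducible beta-lactamase reporter were seeded at 4000 cells/well and dosed after 5 h with compound in DMSO (217-fold dilution). After 16 h at 37C, CCF4-AM substrate was added for 2 h, and the 460/530 nm emission ratio was scored as gain-of-signal versus DMSO.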
# [18] = TOX21_p53_BLA_p5_viability: Viability Assessment in the Tox21 HCT-116 p53 Agonism Beta-lactamase Assay, Phase 5 (AID 2283600)
# Summary of the method: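 Counter-readout for cytotoxicity: ATP-dependent luminescence from CellTiter-Glo, read in the beta-lactamase wells after 30 min at RT, following a 16 h compound exposure at 37C.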
# [19] = biological target: Cellular tumor antigen p53 (Homo sapiens) (UniProt P04637); test: TOX21_p53_BLA_p4_ratio: Tox21 HCT-116 p53 Agonism Beta-lactamase Assay, Ratio, Phase 4 (AID 2283601)
# Summary of the method: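 HCT116 cells carrying an inducible beta-lactamase reporter were plated at 4000 cells/well, rested 5 h, then exposed to compounds in DMSO (217-fold dilution) for 16 h at 37C. CCF4-AM substrate was loaded 2 h at room temperature; 460/530 nm emission ratio scored gain-of-signal versus DMSO.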
# [20] = ATG_M_61_CIS: Attagene CIS-FACTORIAL HepG2 Assay for M61 Transcription Factor (Internal Marker) (AID 2282937; active means hit-call score of the fitted dose curve at least 0.9, where 1 is the maximum; inactive means score below 0.9); details: HepG2 Attagene CIS-FACTORIAL M61 internal marker reporter; actives raise or lower the signal
# Summary of the method: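 Human liver HepG2, transient MRTU transfection (cis promoter elements), 24 h compound. Total RNA → oligo(dT) RT → PCR → FAM label → HpaI → CE. Internal background marker; bidirectional fitting, DMSO = baseline.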
structure (smiles),measurement,setting,value
ClCCCCCCCl,outcome,[1],inactive
same,outcome,[2],inactive
same,outcome,[3],inactive
same,outcome,[4],inactive
same,outcome,[5],inactive
same,outcome,[6],inactive
same,outcome,[7],inactive
same,outcome,[8],inactive
same,outcome,[9],inactive
CCC(=O)c1ccc(Cl)cc1,outcome,[1],inactive
same,outcome,[10],inactive
same,outcome,[11],inactive
same,outcome,[2],inactive
same,outcome,[3],inactive
same,outcome,[4],inactive
same,outcome,[12],inactive
same,outcome,[5],inactive
same,outcome,[6],inactive
same,outcome,[7],inactive
same,outcome,[13],inactive
same,outcome,[9],inactive
Cc1ccc(OP(=O)(Oc2ccc(C)cc2)Oc2ccc(C)cc2)cc1 (tested in a mixture with another compound),outcome,[1],inactive
same,outcome,[10],inactive
same,outcome,[5],inactive
same,AC50,[14],1.85 µM (active)
same,AC50,[13],0.596 µM (active)
same,outcome,[15],inactive
same,outcome,[16],inactive
same,outcome,[17],inactive
same,outcome,[18],inactive
same,outcome,[19],inactive
O=C(O)CCCc1ccc(N(CCCl)CCCl)cc1,outcome,[20],inactive
same,outcome,[10],inactive
same,outcome,[3],inactive
same,outcome,[12],inactive
same,outcome,[5],inactive
same,outcome,[6],inactive
same,outcome,[7],inactive
same,outcome,[8],inactive
same,outcome,[13],inactive
same,outcome,[9],inactive
same,AC50,[15],64.5 µM (active) and 68.4 µM (active) and 32.3 µM (active)
same,AC50,[16],43.5 µM (active) and 42.8 µM (active) and 23 µM (active)
same,AC50,[17],62.6 µM (active) and 64.8 µM (active) and 27.3 µM (active)
same,outcome,[18],inactive
same,AC50,[19],71 µM (active)
same,outcome,[19],inactive
O=C=Nc1ccccc1,outcome,[20],inactive
same,outcome,[10],inactive
same,outcome,[2],inactive
same,outcome,[3],inactive
same,outcome,[12],inactive
same,outcome,[6],inactive
same,outcome,[7],inactive
same,outcome,[14],inactive
CC1(C)CC(=O)CC(C)(C)N1[O],outcome,[20],inactive
same,outcome,[10],inactive
same,outcome,[11],inactive
same,outcome,[2],inactive
same,outcome,[3],inactive
same,outcome,[4],inactive
same,outcome,[12],inactive
same,outcome,[6],inactive
same,outcome,[7],inactive
same,outcome,[14],inactive
same,outcome,[13],inactive
same,outcome,[15],inactive
same,outcome,[18],inactive
same,outcome,[19],inactive
ClCC(Cl)Cl,outcome,[20],inactive
same,outcome,[1],inactive
same,outcome,[11],inactive
same,outcome,[2],inactive
same,outcome,[3],inactive
same,outcome,[4],inactive
same,outcome,[5],inactive
same,outcome,[6],inactive
same,outcome,[7],inactive
same,outcome,[8],inactive
same,outcome,[14],inactive
same,AC50,[13],26.6 µM (active)
same,outcome,[9],inactive
same,outcome,[15],inactive
same,outcome,[17],inactive
same,outcome,[18],inactive
same,outcome,[19],inactive
CC1CCCC1.[C-]#[O+].[C-]#[O+].[C-]#[O+].[Mn],outcome,[20],inactive
same,outcome,[1],inactive
same,outcome,[10],inactive
same,outcome,[11],inactive
same,outcome,[2],inactive
same,outcome,[3],inactive
same,outcome,[7],inactive
same,outcome,[8],inactive
same,outcome,[13],inactive
same,outcome,[9],inactive
same,outcome,[15],inactive
same,outcome,[16],inactive
same,outcome,[18],inactive
same,outcome,[19],inactive
CN(C)N,outcome,[1],inactive
same,outcome,[10],inactive
same,outcome,[11],inactive
same,outcome,[3],inactive
same,outcome,[4],inactive
same,outcome,[12],inactive
same,outcome,[5],inactive
same,outcome,[8],inactive
same,outcome,[17],inactive
same,outcome,[19],inactive
CCOC(=O)C1OC1(C)c1ccccc1 (stereo not given),outcome,[20],inactive
same,outcome,[1],inactive
same,outcome,[10],inactive
same,outcome,[11],inactive
same,outcome,[2],inactive
same,outcome,[4],inactive
same,outcome,[6],inactive
same,outcome,[8],inactive
same,AC50,[14],100 µM (active)
same,outcome,[13],inactive
same,outcome,[15],inactive
same,outcome,[16],inactive
same,outcome,[17],inactive
same,outcome,[18],inactive
same,outcome,[19],inactive
